According to publication PMC4336329 (PLoS ONE, 2015):
About 14,000 (4.5%) of roughly 310,000 compounds showed an effect of 50% or more. The effect is printed as a negative number. Many of the other results were omitted from the sample, so strong results are more common in it than they were.

The compounds below were run against human ether-à-go-go-related gene (hERG) potassium channel (human, UniProt Q12809) (assay: primary screen, population patch clamp on CHO cells stably expressing hERG; higher = less effect of the substance).
Chain of human ether-à-go-go-related gene (hERG) potassium channel (Q12809 whole entry, looked up): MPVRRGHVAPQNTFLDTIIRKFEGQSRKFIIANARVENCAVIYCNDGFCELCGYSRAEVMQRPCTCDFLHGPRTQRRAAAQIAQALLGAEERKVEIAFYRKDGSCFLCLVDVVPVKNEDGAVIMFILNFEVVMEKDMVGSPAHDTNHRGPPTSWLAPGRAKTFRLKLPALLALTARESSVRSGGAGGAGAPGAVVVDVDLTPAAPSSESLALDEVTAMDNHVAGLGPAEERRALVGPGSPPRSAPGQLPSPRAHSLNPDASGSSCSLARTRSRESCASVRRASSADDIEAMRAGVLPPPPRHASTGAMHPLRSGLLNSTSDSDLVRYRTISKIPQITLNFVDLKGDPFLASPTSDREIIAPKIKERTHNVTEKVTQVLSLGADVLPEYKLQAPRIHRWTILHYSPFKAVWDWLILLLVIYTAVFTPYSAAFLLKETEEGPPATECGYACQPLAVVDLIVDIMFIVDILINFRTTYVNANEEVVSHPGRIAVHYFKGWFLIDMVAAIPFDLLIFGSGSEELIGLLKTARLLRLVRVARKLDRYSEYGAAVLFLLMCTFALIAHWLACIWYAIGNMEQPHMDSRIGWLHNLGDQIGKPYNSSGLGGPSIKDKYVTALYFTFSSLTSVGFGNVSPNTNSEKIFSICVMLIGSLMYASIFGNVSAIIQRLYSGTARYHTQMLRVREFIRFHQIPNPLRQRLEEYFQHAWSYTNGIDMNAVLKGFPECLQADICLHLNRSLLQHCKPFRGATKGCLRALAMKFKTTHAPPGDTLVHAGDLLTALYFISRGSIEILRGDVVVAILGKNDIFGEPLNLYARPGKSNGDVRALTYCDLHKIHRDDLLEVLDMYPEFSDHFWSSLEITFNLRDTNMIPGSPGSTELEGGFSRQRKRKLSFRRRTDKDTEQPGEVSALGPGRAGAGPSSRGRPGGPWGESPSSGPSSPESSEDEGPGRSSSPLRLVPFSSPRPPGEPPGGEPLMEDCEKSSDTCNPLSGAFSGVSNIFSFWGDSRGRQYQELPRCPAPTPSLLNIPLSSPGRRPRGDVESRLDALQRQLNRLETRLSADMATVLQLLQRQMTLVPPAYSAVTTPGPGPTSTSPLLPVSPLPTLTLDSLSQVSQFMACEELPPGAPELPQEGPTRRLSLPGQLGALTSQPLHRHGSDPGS
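Also: peak tail current of the secondary pulse compared with the same well before compound.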

Compound | hERG current change (%, negative = inhibition) at 10uM [%]
O=C(Oc1cc2oc(=O)cc(-c3ccccc3)c2cc1Cl)C1CCCCC1 | 4.05
Cc1ccc(NC(=O)c2cnc(N3CCN(c4ccccn4)CC3)c3ccccc23)c(Br)c1 | 10.7
CCCNC(=O)c1ccc(CNc2c(N3CCC(C(=O)OCC)CC3)c(=O)c2=O)cc1 | 3.8
N=c1c2c3c(sc2nc2n1CCCCC2)CCCC3 | -45.2
Cc1ccc(OCC(O)CN2CC3(C)CC2CC(C)(C)C3)cc1.O=C(O)C(=O)O (stereo not drawn) | -53.6
O=C(CSc1nc(-c2ccccc2)c(-c2ccccc2)o1)NC1CCS(=O)(=O)C1 (stereo not drawn) | -27.1
CCSc1ccccc1C(=O)N1CCCC1 | -5.81
COc1ccc(OC)c(C2/C(=C(/O)c3ccc(C)cc3)C(=O)C(=O)N2Cc2ccco2)c1 (stereo not drawn) | -7.22
COc1ccc(C(CC(=O)N2CCN(c3ccccc3)CC2)c2c(OC)cc(OC)c3ccc(=O)oc23)cc1 (stereo not drawn) | 1.88
Cc1ccc(NC(=S)N2CCC(O)CC2)c(C)c1 | 16.3
Cc1ccc(-n2cc(CNCCCn3ccnc3C)c(-c3ccc(F)cc3)n2)cc1 | -71.7
O=C(NC(=S)NCCc1ccccn1)c1ccco1 | 17.4
Cc1c(NC(=S)NC(=O)C(c2ccccc2)c2ccccc2)cccc1C(=O)O | -3.41
COc1ccc(NC(=O)CN(C)C(=O)Cc2ccc(S(=O)(=O)N3CCOCC3)s2)cc1 | 8.92
CCOC(=O)C1CCN(C(=O)Cc2ccc(C)cc2)CC1 | -1.62
CN(C)CCCNc1oc(-c2ccccc2Cl)nc1S(=O)(=O)c1ccc(F)cc1 | -59.9
CCOC(=O)C(C(=O)OCC)N(C#N)c1nc(OC)nc(N(C)C)n1 | -4.52
O=C(C1CCN(S(=O)(=O)c2ccccc2)CC1)N1CCC1 | 12.3
CCCCOc1ccc(C(O)(CC)CCN2CCOCC2)cc1 (stereo not drawn) | -13.4
COc1cc(C)ccc1OCCOCCN(C)Cc1ccccc1.O=C(O)C(=O)O | -32.8
CC(C)c1ccc(CNc2ccc3c(c2)ncn3C)cc1 | 9.16
Cc1ccsc1-c1nc(CN(C)C(C2CC2)C2CC2)c(C)o1 | -76
Cc1cc(=O)[nH]c(Nc2cccc(Br)c2)n1 | 12.4

Compound | hERG current change (%, negative = inhibition) at 10uM [%]
Cc1cccc(NC(=O)c2sc3nc4c(c(-c5cccs5)c3c2N)CN(C)CC4)c1 | -51.6
CSCCCNC(=O)c1ccccc1OC1CCN(S(C)(=O)=O)CC1 | 1.38
Cn1cc(CN2CCC(CO)(CCCc3ccccc3)CC2)c(-c2ccccc2)n1 | -66.3
COc1cc(CCc2ccc3c(c2)OCO3)oc(=O)c1 | 4.95
Cc1cc(S(=O)(=O)NCC(C)C)ccc1OCC(=O)N1CCN(Cc2ccccc2)CC1 | -35.2
O=C(CN1CCN(Cc2ccccc2)CC1)Nc1nc2ccccc2s1 | -68.2
CCOCCCNCC(O)c1ccccc1.O=C(O)C(=O)O (stereo not drawn) | 3.55
COc1ccc(CCN2C(=O)NC(NC(C)=O)(C(F)(F)F)C2=O)cc1OC (stereo not drawn) | 7.51
Cc1noc(NS(=O)(=O)c2ccc(N3CC(O)=C(c4ccccc4)C3=N)cc2)c1C | 20.5
CN(C)c1cccc(C(=O)NCc2ccc(Cl)cc2)c1 | -8.25
Br.O=C(CN1CCSC1=NCc1ccccc1)c1ccc(Cl)cc1 | -53.9
CCOc1cc(/C=C2/C(=N)N3N=C(C)SC3=NC2=O)ccc1OS(=O)(=O)c1ccc(C)cc1 | 0.16
CCN(c1ccccc1)S(=O)(=O)c1ccc(C(=O)Nc2nccs2)cc1 | 8.62
CN(Cc1ccc(OC(F)F)cc1)Cc1nc2c(Br)cc(Br)cc2c(=O)[nH]1 | -5.29
O=[N+]([O-])c1cc(S(=O)(=O)/N=C(/c2ccccc2)N2CCOCC2)ccc1Cl | -23.9
CCOc1ccc(C(=O)C2CCN(C(=O)c3ccc([N+](=O)[O-])cc3)CC2)cc1 | -79.9
O=C(Nc1cccc(F)c1)NC1CCN(Cc2ccccc2)CC1 | -56.4
O=C(COC(=O)c1ccccc1[N+](=O)[O-])NNC(=O)c1cccs1 | -15.7
CCn1cc(C(=O)NCc2ccco2)c(=O)c2cc(F)c(N3CCN(C(=O)c4ccco4)CC3)cc21 | -26.4
Clc1cccc(C[n+]2cc(-c3ccccc3)n3c2CCC3)c1.[Br-] | -25.7
C=CCn1c2ccccc2c2nnc(SCC(=O)Nc3cc(C)on3)nc21 | -8.39
CCN(CC(=O)NCc1ccc(Cl)cc1)C(=O)COc1ccc(Cl)cc1Br | -67.7
